Laboratory results taken from PubChem BioAssay.
Potency and affinity values are given separately. Calls of active or inactive are those of the source. The rule behind the calls is not given here.

Each compound was assayed against Plasmodium falciparum protein kinase 6 (PK6, PF3D7_1337100) (UniProt Q8IDW1) (assay: PfPK6 kinase inhibitors, biochemical, TCAMS library (AID 1159586)). Conditions: recombinant PfPK6, Kinase-Glo ATP depletion luminescence.
Chain of Plasmodium falciparum protein kinase 6 (PK6, PF3D7_1337100) (Q8IDW1 1-305): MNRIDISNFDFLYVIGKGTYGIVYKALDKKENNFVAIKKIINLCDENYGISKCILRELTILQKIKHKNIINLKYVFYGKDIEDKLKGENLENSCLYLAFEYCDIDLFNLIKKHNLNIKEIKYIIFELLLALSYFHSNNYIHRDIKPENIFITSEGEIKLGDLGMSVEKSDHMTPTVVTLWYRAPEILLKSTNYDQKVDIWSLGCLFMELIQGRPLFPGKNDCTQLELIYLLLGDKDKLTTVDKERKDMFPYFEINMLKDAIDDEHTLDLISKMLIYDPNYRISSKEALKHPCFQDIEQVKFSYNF

outcome, inactive:
Cc1cc(C(=O)NCc2ccc(-c3c(C)noc3C)cc2)n(-c2ccccc2)n1
O=C1OC2(CN1CC1CCN(Cc3ccc(O)c(Cl)c3)CC1)c1ccccc1-c1ccccc12
Cc1cc(O)c(CN(C)Cc2ccc3c(c2)OCCO3)cc1C(C)C
O=C(Nc1ccc2c(c1)CCNCC2)c1ccc(-c2ccc(Cl)cc2)cc1
COc1cc(Cc2cnc(N)nc2N)cc(CC(C)O)c1O (stereo unspecified)
O=C(Nc1ccc(C(F)(F)F)cc1)N[C@H]1CCN(CCCCCNC(=O)[C@@H]2C[C@H]2c2ccc(Cl)c(Cl)c2)C1
CN(C)CCNC(=O)c1ccc2c(c1)ncn2-c1cc(OCc2ccccc2C(F)(F)F)c(C(N)=O)s1 (tested in a mixture with another compound)
CCCCCCOc1ccc(C(=O)N(Cc2ccccc2)c2c(-c3ccccc3)nc3cc(C)ccn23)cc1
CN(C)CCn1c(N)c(-c2nc3ccccc3s2)c2nc(C#N)c(C#N)nc21
Cc1nc(N)nc(N)c1CCCOc1cccc(Cl)c1
CCCC(C)Nc1nc(C)cc(N[C@@H](CC(C)C)C(=O)NCc2cccc(F)c2)n1 (stereo partly specified)
Cc1ccc(NC(=O)c2ccc(N3CCN(c4ccncc4)CC3)cc2)cc1F
CC(CCCCOCCc1ccccc1)NCC(O)c1cc(Cl)c(N)c(Cl)c1 (stereo unspecified)
O=C(Nc1ccc2nc(-c3ccc4nc(NC(=O)C5CCCCC5)sc4c3)[nH]c2c1)C1CCCCC1
Brc1cc2c(cc1C=NNc1nc(Nc3ccccc3)nc(Nc3ccccc3)n1)OCO2
Cc1cc(NCCCCCCN)nc(Nc2ccc(Cl)cc2)n1
CCCCCCCCCN1CC[C@@H](CCCc2ccnc3ccc(O)cc23)[C@@H](CC)C1
CCOC(=O)C1=C(C)NC2=C(C(=O)CC(C)(C)C2)C1c1ccc(Cl)cc1 (stereo unspecified)
CN1CCN(CCCN(Cc2cccc(-c3cccc(CNCCc4ccccc4)c3)c2)C(=O)Nc2ccccc2)CC1
Fc1cc(CN2CCCC2)ccc1OCCCN1CCN(c2cccc(Cl)c2Cl)CC1
O=C(Nc1ccccc1F)NC1CCN(c2ccnc(Nc3ccc(F)cc3)n2)CC1
N/C(=N/C(=NCCCCCCN=C(/N=C(/N)Nc1ccc(Cl)cc1)N1CCOCC1)N1CCOCC1)Nc1ccc(Cl)cc1
COc1ccc(S(=O)(=O)Nc2cc(Br)cc3c2OCCC3)cc1N1CCN(C(=O)C(Cl)(Cl)Cl)CC1
COc1ccc(CC(=O)Nc2ccc(Nc3nc(C)cc(N4CCCC4)n3)cc2)cc1
CCOCCCNc1sc(S(=O)(=O)c2ccccc2)nc1S(=O)(=O)c1ccc(C)cc1
N#Cc1cc(C(=O)Nc2ccccc2)c(N)nc1SCC(=O)Nc1ccc(Br)cc1
